Consider 8 sequences from publication PMC7862700, “An all-to-all approach to the identification of sequence-specific readers for epigenetic DNA modifications on cytosine”.

What all share (assay): DAPPL (digital affinity profiling via proximity ligation, sequencing); 10 mM Tris-HCl pH 7.5, 50 mM NaCl, 1 mM DTT, 4% glycerol, room temperature, 30 min; GST-TFs on glutathione beads, 16-mer random dsDNA library, 0.1% formaldehyde crosslink after washing; high values mean tight binding
Conditions in all cases: protein: recombinant; tags: N-terminal GST; dsDNA, one strand shown

One test addresses T1, ERF (Homo sapiens, UniProt P50548 1-548).
T1 sequence: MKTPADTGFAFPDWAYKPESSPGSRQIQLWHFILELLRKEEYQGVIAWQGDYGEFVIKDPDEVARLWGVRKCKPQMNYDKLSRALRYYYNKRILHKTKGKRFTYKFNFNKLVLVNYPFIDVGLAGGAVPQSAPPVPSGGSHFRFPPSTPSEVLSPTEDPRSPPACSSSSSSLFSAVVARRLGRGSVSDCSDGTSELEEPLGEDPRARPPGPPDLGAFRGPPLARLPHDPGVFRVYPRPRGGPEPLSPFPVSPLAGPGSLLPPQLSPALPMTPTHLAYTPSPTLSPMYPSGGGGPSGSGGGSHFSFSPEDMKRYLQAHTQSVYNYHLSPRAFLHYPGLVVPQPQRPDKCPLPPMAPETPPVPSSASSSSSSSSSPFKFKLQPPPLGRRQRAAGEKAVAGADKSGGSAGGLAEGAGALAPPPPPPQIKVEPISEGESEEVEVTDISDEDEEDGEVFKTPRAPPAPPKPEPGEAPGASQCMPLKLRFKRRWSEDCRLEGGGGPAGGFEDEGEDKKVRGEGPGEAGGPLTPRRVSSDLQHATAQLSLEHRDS
The procedure, abridged: (§1)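 Pools were built from human transcription factors expressed in yeast as GST fusions, captured on glutathione beads and DNA-barcoded, along with a tag-only sample. Incubation with 200 nmole of a 16-mer random double-stranded DNA library lasted 30 min at room temperature in Tris/NaCl/DTT/glycerol buffer, and was followed by washing, 0.1% formaldehyde crosslinking, proximity ligation, PCR amplification and Illumina NextSeq500 sequencing. Binding signal is the quotient of each hexamer's read frequency for a factor and its frequency for the tag-only sample.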

In the next test the target is T2, ETV3L (Homo sapiens, UniProt Q6ZN32 1-361).
T2 sequence: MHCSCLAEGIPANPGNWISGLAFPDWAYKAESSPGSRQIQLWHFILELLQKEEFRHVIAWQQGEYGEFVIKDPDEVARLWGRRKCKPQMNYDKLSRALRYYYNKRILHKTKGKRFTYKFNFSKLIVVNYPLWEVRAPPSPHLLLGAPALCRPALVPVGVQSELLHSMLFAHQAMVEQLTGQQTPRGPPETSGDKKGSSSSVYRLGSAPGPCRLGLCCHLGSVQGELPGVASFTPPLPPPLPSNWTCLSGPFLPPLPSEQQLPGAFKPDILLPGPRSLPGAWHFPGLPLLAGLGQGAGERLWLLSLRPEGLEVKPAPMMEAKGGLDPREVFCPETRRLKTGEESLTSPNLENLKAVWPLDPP
The method, boiled down:
as §1

A further test addresses T3, ETS2 (Homo sapiens, UniProt P15036 1-469).
T3 sequence: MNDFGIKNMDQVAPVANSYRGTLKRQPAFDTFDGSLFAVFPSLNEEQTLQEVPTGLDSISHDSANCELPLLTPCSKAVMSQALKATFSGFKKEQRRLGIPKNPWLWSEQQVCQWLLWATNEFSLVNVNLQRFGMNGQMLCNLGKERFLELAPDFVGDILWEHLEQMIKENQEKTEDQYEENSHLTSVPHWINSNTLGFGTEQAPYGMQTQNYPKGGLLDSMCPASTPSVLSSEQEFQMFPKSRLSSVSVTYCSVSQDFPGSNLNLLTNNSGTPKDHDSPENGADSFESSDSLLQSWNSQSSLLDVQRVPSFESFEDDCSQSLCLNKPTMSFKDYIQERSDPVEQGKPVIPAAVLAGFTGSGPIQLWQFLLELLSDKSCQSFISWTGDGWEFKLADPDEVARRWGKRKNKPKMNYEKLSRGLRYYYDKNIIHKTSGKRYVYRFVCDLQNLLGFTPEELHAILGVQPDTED
The procedure, abridged: as §1

The target in the next test is T4, SPDEF (Homo sapiens, UniProt O95238 1-335).
T4 sequence: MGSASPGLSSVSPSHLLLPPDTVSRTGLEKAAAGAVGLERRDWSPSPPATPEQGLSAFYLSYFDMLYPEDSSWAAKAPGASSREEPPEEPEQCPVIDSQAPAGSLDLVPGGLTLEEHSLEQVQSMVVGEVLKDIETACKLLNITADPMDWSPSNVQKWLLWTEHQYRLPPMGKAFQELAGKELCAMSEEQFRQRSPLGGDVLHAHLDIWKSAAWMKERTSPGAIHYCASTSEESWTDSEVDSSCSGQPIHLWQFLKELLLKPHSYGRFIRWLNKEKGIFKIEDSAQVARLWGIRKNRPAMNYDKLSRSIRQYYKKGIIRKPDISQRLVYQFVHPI
The procedure, abridged:
as §1

In the next test the target is T5, ETV7 (Homo sapiens, UniProt Q9Y603 1-341).
T5 sequence: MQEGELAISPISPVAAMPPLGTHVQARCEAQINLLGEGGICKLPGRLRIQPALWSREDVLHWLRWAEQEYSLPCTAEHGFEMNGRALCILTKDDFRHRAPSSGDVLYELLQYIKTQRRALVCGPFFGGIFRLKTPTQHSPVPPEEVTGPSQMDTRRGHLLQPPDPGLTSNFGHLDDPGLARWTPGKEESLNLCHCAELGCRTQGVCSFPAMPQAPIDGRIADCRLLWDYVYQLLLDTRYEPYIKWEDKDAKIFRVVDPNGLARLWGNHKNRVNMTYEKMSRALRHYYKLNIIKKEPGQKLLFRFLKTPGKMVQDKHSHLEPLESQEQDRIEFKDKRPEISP
The method, boiled down:
as §1

Another test addresses T6, ELF5 (Homo sapiens, UniProt Q9UKW6-2 1-255).
T6 sequence: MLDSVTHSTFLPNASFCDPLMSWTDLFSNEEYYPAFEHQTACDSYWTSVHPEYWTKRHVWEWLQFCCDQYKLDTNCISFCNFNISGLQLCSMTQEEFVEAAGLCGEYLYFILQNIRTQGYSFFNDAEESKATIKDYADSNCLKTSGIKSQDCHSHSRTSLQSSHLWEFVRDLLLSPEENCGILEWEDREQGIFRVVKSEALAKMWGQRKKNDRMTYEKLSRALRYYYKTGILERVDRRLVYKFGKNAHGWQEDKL
The procedure, abridged: as §1

For another test, the target named is T7, ETV3 (Homo sapiens, UniProt P41162-2 1-143).
T7 sequence: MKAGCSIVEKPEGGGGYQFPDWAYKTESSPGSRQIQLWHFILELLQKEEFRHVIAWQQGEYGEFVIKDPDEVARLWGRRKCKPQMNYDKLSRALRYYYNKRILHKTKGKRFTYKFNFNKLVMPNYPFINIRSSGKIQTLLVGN
The method, boiled down:
as §1

The target in another test is ETV6 (Homo sapiens, UniProt P41212 1-452). The procedure, abridged:
as §1

ETV6, sequence (P41212 whole entry): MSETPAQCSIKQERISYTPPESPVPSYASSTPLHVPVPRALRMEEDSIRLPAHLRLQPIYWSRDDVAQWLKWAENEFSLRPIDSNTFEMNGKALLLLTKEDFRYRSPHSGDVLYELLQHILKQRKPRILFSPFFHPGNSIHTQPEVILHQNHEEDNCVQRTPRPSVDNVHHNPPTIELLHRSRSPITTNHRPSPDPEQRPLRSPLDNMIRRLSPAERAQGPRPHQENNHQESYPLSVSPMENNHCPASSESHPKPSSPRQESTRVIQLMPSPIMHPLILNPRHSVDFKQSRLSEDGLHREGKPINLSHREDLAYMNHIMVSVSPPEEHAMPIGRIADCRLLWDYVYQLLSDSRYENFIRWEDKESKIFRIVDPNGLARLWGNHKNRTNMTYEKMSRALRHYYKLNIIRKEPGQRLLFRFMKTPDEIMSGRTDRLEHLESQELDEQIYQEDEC

For the sequence ATGGGC, the binding signal in the test with ERF is 1.17 fold enrichment (6-mer frequency, TF over GST control); in the test with ETV3L, 1.3 fold enrichment (6-mer frequency, TF over GST control); with ETS2, 1.28 fold enrichment (6-mer frequency, TF over GST control); with SPDEF it was 1.24 fold enrichment (6-mer frequency, TF over GST control); with ETV7, 1.22 fold enrichment (6-mer frequency, TF over GST control); with ELF5 it was 1.26 fold enrichment (6-mer frequency, TF over GST control). The binding signal with ETV3 was 1.23 fold enrichment (6-mer frequency, TF over GST control); in the test with ETV6, 1.33 fold enrichment (6-mer frequency, TF over GST control).
AAAATT: the binding signal with ERF was 1.48 fold enrichment (6-mer frequency, TF over GST control); in the test with ETV3L, 1.49 fold enrichment (6-mer frequency, TF over GST control); in the test with ETS2, 1.4 fold enrichment (6-mer frequency, TF over GST control); with SPDEF it was 1.26 fold enrichment (6-mer frequency, TF over GST control); with ETV7, 1.5 fold enrichment (6-mer frequency, TF over GST control); in the test with ELF5, 1.29 fold enrichment (6-mer frequency, TF over GST control). The binding signal with ETV3 was 1.31 fold enrichment (6-mer frequency, TF over GST control); with ETV6, 1.33 fold enrichment (6-mer frequency, TF over GST control).
Turning to TGCGAA, the binding signal with ERF is 1.07 fold enrichment (6-mer frequency, TF over GST control); with ETV3L, 1.1 fold enrichment (6-mer frequency, TF over GST control); in the test with ETS2 it was 1.1 fold enrichment (6-mer frequency, TF over GST control); with SPDEF, 1.2 fold enrichment (6-mer frequency, TF over GST control); in the test with ETV7, 1.18 fold enrichment (6-mer frequency, TF over GST control); with ELF5, 1.13 fold enrichment (6-mer frequency, TF over GST control). Moreover, the binding signal with ETV3 was 1.16 fold enrichment (6-mer frequency, TF over GST control); in the test with ETV6 it was 1.09 fold enrichment (6-mer frequency, TF over GST control).
On to TCTCAT, for which the binding signal was 1.26 fold enrichment (6-mer frequency, TF over GST control) in the test with ERF; 1.32 fold enrichment (6-mer frequency, TF over GST control) with ETV3L; 1.26 fold enrichment (6-mer frequency, TF over GST control) in the test with ETS2; 1.33 fold enrichment (6-mer frequency, TF over GST control) with SPDEF; 1.11 fold enrichment (6-mer frequency, TF over GST control) with ETV7; 1.24 fold enrichment (6-mer frequency, TF over GST control) with ELF5. Further, the binding signal with ETV3 was 1.37 fold enrichment (6-mer frequency, TF over GST control); with ETV6, 1.14 fold enrichment (6-mer frequency, TF over GST control).
In the case of AAAGGG, the binding signal with ERF is 1.09 fold enrichment (6-mer frequency, TF over GST control); in the test with ETV3L, 1.09 fold enrichment (6-mer frequency, TF over GST control); in the test with ETS2, 1.13 fold enrichment (6-mer frequency, TF over GST control); in the test with SPDEF, 1.04 fold enrichment (6-mer frequency, TF over GST control); with ETV7 it was 1.09 fold enrichment (6-mer frequency, TF over GST control); with ELF5, 1.19 fold enrichment (6-mer frequency, TF over GST control). Further, the binding signal with ETV3 is 1.18 fold enrichment (6-mer frequency, TF over GST control); with ETV6, 1.1 fold enrichment (6-mer frequency, TF over GST control).
As to CAATCA, the binding signal was 1.19 fold enrichment (6-mer frequency, TF over GST control) with ERF; 1.2 fold enrichment (6-mer frequency, TF over GST control) in the test with ETV3L; 1.13 fold enrichment (6-mer frequency, TF over GST control) with ETS2; 1.07 fold enrichment (6-mer frequency, TF over GST control) with SPDEF; 1.04 fold enrichment (6-mer frequency, TF over GST control) in the test with ETV7; 1.1 fold enrichment (6-mer frequency, TF over GST control) with ELF5. In addition, the binding signal in the test with ETV3 was 1.1 fold enrichment (6-mer frequency, TF over GST control); with ETV6 it was 1.16 fold enrichment (6-mer frequency, TF over GST control).
With TACGCC, the binding signal in the test with ERF was 1.36 fold enrichment (6-mer frequency, TF over GST control); with ETV3L, 1.36 fold enrichment (6-mer frequency, TF over GST control); in the test with ETS2, 1.29 fold enrichment (6-mer frequency, TF over GST control); with SPDEF, 1.26 fold enrichment (6-mer frequency, TF over GST control); with ETV7 it was 1.19 fold enrichment (6-mer frequency, TF over GST control); in the test with ELF5, 1.2 fold enrichment (6-mer frequency, TF over GST control). Besides, the binding signal with ETV3 is 1.27 fold enrichment (6-mer frequency, TF over GST control); with ETV6 it was 1.28 fold enrichment (6-mer frequency, TF over GST control).
Turning to TGCCGC, the binding signal was 1.32 fold enrichment (6-mer frequency, TF over GST control) with ERF; 1.22 fold enrichment (6-mer frequency, TF over GST control) with ETV3L; 1.33 fold enrichment (6-mer frequency, TF over GST control) with ETS2; 1.15 fold enrichment (6-mer frequency, TF over GST control) with SPDEF; 1.22 fold enrichment (6-mer frequency, TF over GST control) with ETV7; 1.22 fold enrichment (6-mer frequency, TF over GST control) with ELF5. The binding signal in the test with ETV3 is 1.36 fold enrichment (6-mer frequency, TF over GST control); with ETV6 it was 1.27 fold enrichment (6-mer frequency, TF over GST control).
